Screens deposited in PubChem by National Center for Advancing Translational Sciences (NCATS).
Sampled rows, rich in hits. Any-hit rate of the full collection: about 3.9%.
GPR32 ag: GPR32 (DRV1) agonism, beta-arrestin recruitment; O75388; CHO-K1 GPR32 beta-arrestin PathHunter luminescence, 90 min; zero percent set by DMSO-only wells; activation, % at 76.9 µM; 48,000 compounds, 2.5% hits; AID 1346428;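 active = activation of at least 60% and not above a set upper limit, about 1 call in 100 departs from these limits; inconclusive = activation of 40% to 60%, or above that upper limit; inactive = activation under 40%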
Target sequence (O75388 whole entry, looked up): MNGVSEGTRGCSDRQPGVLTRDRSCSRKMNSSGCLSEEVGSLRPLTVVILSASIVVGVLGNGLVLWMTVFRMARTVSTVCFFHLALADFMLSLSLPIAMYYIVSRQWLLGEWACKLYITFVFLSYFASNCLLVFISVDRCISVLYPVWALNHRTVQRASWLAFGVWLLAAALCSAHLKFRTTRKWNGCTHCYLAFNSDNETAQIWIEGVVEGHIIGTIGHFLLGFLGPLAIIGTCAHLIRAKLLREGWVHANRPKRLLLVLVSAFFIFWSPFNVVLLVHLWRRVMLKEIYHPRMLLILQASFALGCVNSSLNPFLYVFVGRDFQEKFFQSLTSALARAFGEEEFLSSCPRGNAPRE
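Step 1: seed CHO-K1 GPR32 beta-arrestin cells, 2,500/well, overnight at 37 °C. Step 2: add compounds, 90 min at 37 °C. Step 3: detection reagent, 1 h ambient, then luminescence.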
OvCa metastasis: blocks SKOV3ip1 adhesion and invasion in omental model; SKOV3ip1-GFP adhesion/invasion on 3D omental model, fluorescence; Potency, µM (series often up to 45.8 µM), actives largely listed as inhibitors; 46,000 compounds, 0.1% hits; AID 1963576; note: nearly all actives have a fitted effect of over 65% in size
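qHTS, 4-pt dose (0.36-46 umol/L); SKOV3ip1-GFP, 1,200 cells/well, no FBS; primary omental fibroblast/mesothelial co-culture 48 h pre-grown; 2 h RT + 16 h 37 C; PBS wash, 4% PFA; GFP count 488/509 nm.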
NTMT1 inhibitor: blocks human N-terminal methyltransferase 1 activity | Potency, µM (series often up to 114 µM), most hits filed as inhibitors | 59,000 compounds, 2.5% hits | NTMT1 MTase-Glo SAH luminescence, purified enzyme | AID 1645870 | Q9BV86; note: nearly all actives have a fitted effect of over 65% in size
Target sequence (Q9BV86 whole entry, looked up): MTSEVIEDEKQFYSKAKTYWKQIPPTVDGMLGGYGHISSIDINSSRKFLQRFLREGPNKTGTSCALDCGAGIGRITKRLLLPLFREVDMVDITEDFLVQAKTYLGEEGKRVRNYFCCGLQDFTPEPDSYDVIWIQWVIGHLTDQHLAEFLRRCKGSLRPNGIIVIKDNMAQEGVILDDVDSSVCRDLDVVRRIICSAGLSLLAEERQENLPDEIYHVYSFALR
FH mod: Identification of activators of human fumarate hydratase by quantitative high-throughput screening; Fumarate hydratase, mitochondrial (Homo sapiens), P07954; FH coupled MDH/diaphorase resazurin fluorescence, 15 min; Potency, µM (highest dose often 79.9 µM), most hits filed as inhibitors; 54,000 compounds, 0.22% hits; AID 1347055, 2019; note: the screen sought activators but most active calls are inhibition curves; nearly all actives have a fitted effect of over 45% in size
Large screens that a line does not name were inactive; ! = a repeat was not active. Unless noted, calls come from the whole dose curve; as a rule, active = well fitted curve in the direction sought with a large enough effect; inconclusive = small, poorly fitted or top-dose-only effect, or another doubt; inactive = no such curve, though single readings can be large; an effect the other way counts as inactive or inconclusive.

Cc1cc2n(n1)CCCN2C(=O)Nc1ccc(F)c(Cl)c1	none
COc1ccc(C)c2sc(N3CCN(C(=O)c4ccco4)CC3)nc12	GPR32 ag 86, NTMT1 inhibitor inconclusive
COc1ccc(C(CC(=O)Nc2ccc(C)c(C)c2)N2Cc3ccccc3C2=O)cc1OC (configuration not stated)	none
Cc1cccc(C=NNc2cc(N3CCOCC3)nc(OCCc3ccccn3)n2)c1	NTMT1 inhibitor 22µM (no result: GPR32 ag)
C=CC(=O)N1CCc2ccc(-n3c(=O)ccc4cnc5ccc(-c6cnn(C)c6)cc5c43)cc21	FH mod inconclusive (no result: GPR32 ag)
COc1ccc(NC(=O)[C@H]2O[C@@H]3OC(C)(C)O[C@@H]3[C@H]3OC(C)(C)O[C@H]32)c(OC)c1	GPR32 ag 97
Cc1ccc2occ(CC(=O)Nc3nnc(C(C)C)s3)c2c1	none
Cc1cc2n(n1)CCCN2C(=O)Nc1ccc(Cl)cc1	GPR32 ag 108, NTMT1 inhibitor inconclusive
COc1ccc(C(CC(=O)Nc2ccc(F)c(Cl)c2)N2Cc3ccccc3C2=O)cc1OC (configuration not stated)	NTMT1 inhibitor 89µM, FH mod inconclusive
COc1cc(-n2cnc3cc(-c4ccc(Cl)cc4)sc3c2=O)ccc1OCCN1CCCC1	none (no result: GPR32 ag, OvCa metastasis)
CCOc1ccc(CCNC(=O)c2ccc(N3N=C(C)CC3=O)cc2)cc1OCC	none (no result: GPR32 ag, OvCa metastasis, FH mod)
CCC(=O)Nc1ccc2nc(SCc3ccc(C)cc3)sc2c1	GPR32 ag 86
CCC(=O)N1c2ccc(S(=O)(=O)N3CCN(c4ccccc4Cl)CC3)cc2CC1C (configuration not stated)	NTMT1 inhibitor 89µM
Cc1c(C(=O)NCC2CCCO2)[nH]c2c1C(=O)CCC2 (configuration not stated)	none (no result: GPR32 ag, OvCa metastasis, FH mod)
COc1ccc(C)c2sc(N3CCN(C(=O)c4cccc(F)c4)CC3)nc12	none
O=C(NCCc1ccc(Cl)cc1)c1cc2c(s1)-c1ccccc1OC2	GPR32 ag 62, NTMT1 inhibitor inconclusive
COc1ccc(CN(Cc2ccccc2)C(=O)c2ccccc2N)cc1COc1ccc(NC(C)=O)cc1	none (no result: GPR32 ag, OvCa metastasis, FH mod)
COc1ccc(N2CCN(CC(O)COc3ccc(C)cc3C)CC2)cc1 (configuration not stated)	GPR32 ag 67
C[C@@H]1[C@H](O)[C@@H](C)C=CC=CC=CC=CC=CC=CC=C[C@H](O[C@@H]2O[C@H](C)[C@H](O)[C@H](N)[C@@H]2O)C[C@@H]2O[C@](O)(C[C@@H](O)C[C@@H](O)[C@H](O)CC[C@@H](O)C[C@@H](O)CC(=O)O[C@H]1C)C[C@H](O)[C@@H]2C(=O)O	NTMT1 inhibitor inconclusive (no result: GPR32 ag)
COc1cc2nc(N3CCCC3)nc(NCCCCCN3CCCC3)c2cc1OC	NTMT1 inhibitor 32µM (no result: GPR32 ag, OvCa metastasis)
O=C(N[C@H](Cc1ccccc1)C(=O)O)c1sc2cc(F)ccc2c1Cl	none (no result: GPR32 ag, OvCa metastasis)
O=C1NC(=O)/C(=C\c2ccc3nccc(-c4ccncc4)c3c2)S1	NTMT1 inhibitor inconclusive, FH mod 25µM (no result: GPR32 ag, OvCa metastasis)
Cc1ccc(OCCn2c(CCNC(=O)c3cccc(F)c3)nc3ccccc32)cc1	none (no result: GPR32 ag, OvCa metastasis, FH mod)
Cc1ccc(CSc2nc3ccc(NC(=O)COc4ccc(F)cc4)cc3s2)cc1	GPR32 ag 88
CC(=O)c1ccc(NC(=O)CC2Oc3ccc(C)cc3NC2=O)cc1 (configuration not stated)	GPR32 ag 65
Cc1ccc(NC(=O)c2cccn2-c2nnc(N3CCCCC3)s2)cc1Cl	NTMT1 inhibitor 79µM
CC(=O)N1c2ccc(S(=O)(=O)N3CCN(c4cccc(Cl)c4)CC3)cc2CC1C (configuration not stated)	none
O=c1c(O)c(-c2ccc(O)c(O)c2)oc2cc(O)cc(O)c12	GPR32 ag 109!, NTMT1 inhibitor inconclusive, FH mod inconclusive
Cc1ccc(NC(=O)c2ccc3snnc3c2)cc1Cl	GPR32 ag 95
COc1cc2nc(N3CCCCC3)nc(NC3CCN(Cc4ccccc4)CC3)c2cc1OC	NTMT1 inhibitor 45µM (no result: GPR32 ag, OvCa metastasis, FH mod)
Cc1ccccc1C(=O)c1ccc(Nc2ccc(Br)cc2N)cc1Cl	none (no result: GPR32 ag)
O=C(Nc1ccccc1)OCc1c(-c2ccccc2)no[n+]1[O-]	none (no result: GPR32 ag, OvCa metastasis, FH mod)
COc1ccccc1Oc1ccc(N(Cc2cccnc2)S(=O)(=O)CC(F)(F)F)cc1	none (no result: GPR32 ag, OvCa metastasis)
CSc1nn(Cc2cccc(Cl)c2)c(N(C(C)=O)C(C)=O)c1S(=O)(=O)c1ccccc1	GPR32 ag 76
O=C(COc1ccccc1F)NC1CC(=O)N(c2ccc3c(c2)OCCO3)C1 (configuration not stated)	NTMT1 inhibitor 89µM
CCN[C@@H]1C[C@H](N)[C@@H](O[C@H]2OC(CN)=CC[C@H]2N)[C@H](O)[C@H]1O[C@H]1OC[C@](C)(O)[C@H](NC)[C@H]1O	none (no result: GPR32 ag, OvCa metastasis)
C=C[C@@]1(C)CC(=O)C2[C@](C)(O1)[C@@H](OC(C)=O)[C@@H](O)[C@H]1C(C)(C)CCC[C@]21C (some centres not stated)	none (no result: GPR32 ag, OvCa metastasis)
CCn1c(=O)sc2cc(NS(=O)(=O)c3ccc(C)cc3)ccc21	GPR32 ag 61
Cc1cc(-c2ccc(/C=C3\SC(=Nc4ccc(Cl)c(C(=O)O)c4)NC3=O)o2)c([N+](=O)[O-])cc1C	NTMT1 inhibitor 25µM, FH mod 25µM (no result: GPR32 ag, OvCa metastasis)
Cc1ccc(NC(=O)Nc2ccc3snnc3c2)cc1C	GPR32 ag 66
CCc1ccc(S(=O)(=O)Nc2ccc3c(c2)sc(=O)n3C)cc1	none
COc1cccc(C(=O)NCCc2csc3nc(-c4ccccc4F)nn23)c1OC	GPR32 ag 68
Fc1ccc(Nc2nc(-c3ccncc3F)nc3ccccc23)cc1F	none (no result: GPR32 ag, OvCa metastasis, FH mod)
CC(=O)c1cccc(NC(=O)c2cccn2-c2nnc(N3CCCCC3)s2)c1	NTMT1 inhibitor inconclusive
CC(C)(C)C(=O)Nc1ccc2nc(SCc3ccccc3)sc2c1	GPR32 ag 120
CN(C(=O)Nc1ccc2ccccc2c1)c1nnc(-c2ccncc2)s1	none (no result: GPR32 ag, OvCa metastasis, FH mod)
COc1ccc2nc3n[nH]c(C)c3c(NCCOCCO)c2c1	NTMT1 inhibitor 20µM! (no result: GPR32 ag, OvCa metastasis)
O=C(COc1ccc(F)cc1)NC1CC(=O)N(c2ccc3c(c2)OCCO3)C1 (configuration not stated)	GPR32 ag 115
O=C(NCCCN1CCCCC1)c1cc(Sc2ccc(Cl)cc2)nc2ccccc12	NTMT1 inhibitor 89µM
O=C(NCc1ccc(F)cc1)C(=O)c1c[nH]c2ccccc12	none (no result: GPR32 ag, OvCa metastasis)
COc1cc(N2CCC(N3CCN(C)CC3)CC2)ccc1Nc1ncc(Cl)c(Nc2ccccc2P(C)(C)=O)n1	FH mod inconclusive (no result: GPR32 ag, OvCa metastasis)
O=C(/C=C/c1ccc2ccccc2n1)c1ccncc1	NTMT1 inhibitor inconclusive (no result: GPR32 ag, OvCa metastasis)
Fc1ccc(Nc2nc(-c3ccncc3Cl)nc3ccccc23)cc1F	none (no result: GPR32 ag, OvCa metastasis, FH mod)
S=P(N1CC1)(N1CC1)N1CC1	GPR32 ag inconclusive, NTMT1 inhibitor 16µM!
